High-throughput results as filed in PubChem BioAssay.
Rows were chosen to be rich in hits. Some 2.6% of all compounds tested hit in one or more screens of this group.
APOBEC3A inh: inhibitors of human APOBEC3A DNA deaminase; P31941; recombinant A3A, FAM/TAMRA ssDNA deamination fluorescence; inhibition, % at 20 µM; 0.41% of 330,000 active; AID 493011;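 active means at least 40% inhibition at 20 µM here, with at most 30% in a related deaminase screen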;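 further: plate controls were A3A with DMSO for no effect and wells lacking A3A enzyme for full effect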
PABP polyA inh: blocks human PABP binding to poly(A) RNA | fluorescence polarization | calls only at 35 µM | 1% of 290,000 active | AID 2014;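 further: calls also rest on retests at 20 µM and on dose response follow-up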
PHOSPHO1 inh: inhibitors of human PHOSPHO1 phosphatase; recombinant PHOSPHO1, absorbance phosphatase assay; Q8TCT1; 1.1% of 290,000 active; inhibition, % at 13.3 µM; in the data active means inhibition above about 60%
MLLE-PAM2 inh: blocks PAM2 peptide binding to the PABP1 MLLE domain; GST-MLLE / FITC-PAM2 fluorescence polarization; inhibition, % at 20 µM; 0.36% of 360,000 active; in the data active means inhibition above about 35%, passing the limit was not always enough;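 further: plate controls were DMSO wells with GST-MLLE for no effect and wells lacking GST-MLLE protein for full effect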
eIF4H inh: inhibitors of RNA binding by human eIF4H; Q15056; eIF4H fluorescence polarization binding assay; inhibition, % at 35 µM; 0.94% of 290,000 active; AID 2012;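 further: calls also rest on retests at 20 µM and on dose response follow-up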
APOBEC3G inh: blocks human APOBEC3G single-stranded DNA deamination. 0.28% of 330,000 active. inhibition, % at 20 µM. recombinant A3G, ssDNA deamination FAM/TAMRA fluorescence. Q9HC16;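 active means inhibition of at least 40% at 20 µM, with no more than 30% in the related APOBEC3A deaminase screen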;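 further: plate controls were DMSO wells with A3G for no effect and wells lacking A3G enzyme for full effect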
Target sequence (Q9HC16 whole entry, looked up): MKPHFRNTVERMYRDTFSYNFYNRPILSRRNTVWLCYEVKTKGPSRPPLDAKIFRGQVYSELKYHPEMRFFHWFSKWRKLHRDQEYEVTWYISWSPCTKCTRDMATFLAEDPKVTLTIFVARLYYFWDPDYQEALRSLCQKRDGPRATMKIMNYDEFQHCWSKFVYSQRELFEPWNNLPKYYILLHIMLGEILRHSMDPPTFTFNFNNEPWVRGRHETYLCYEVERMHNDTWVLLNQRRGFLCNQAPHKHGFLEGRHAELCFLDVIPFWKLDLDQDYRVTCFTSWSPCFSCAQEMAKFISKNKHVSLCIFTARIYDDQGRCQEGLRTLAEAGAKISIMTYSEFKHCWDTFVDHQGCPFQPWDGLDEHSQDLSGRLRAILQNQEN
Active calls of the source: *; i = inactive; ? = inconclusive; . = not tested or not shown; + = active, no number; ! = a repeat was not active. Unless noted, how the calls were made is not given here.

SMILES | APOBEC3A inh | PABP polyA inh | PHOSPHO1 inh | MLLE-PAM2 inh | eIF4H inh | APOBEC3G inh
CCCS(=O)(=O)c1ccc(COC(=O)c2cccc(NC(=O)C(C)C)c2)cc1 | 0.5 | + | 13.1 | 5.1 | + | -4.4
Cc1cc(C=O)c(O)cc1O | 5.0 | i | -1.7 | -2.4 | 11.2 | 2.7
CCn1nc(NS(=O)(=O)c2ccc(NC(C)=O)cc2)c2cc3ccccc3nc21 | 4.0 | i | 64.7* | 9.9 | -14.7 | 9.3
COc1ccc(-c2nc(CS(=O)CC(=O)NC3CCCC3)c(C)o2)cc1 (stereo unspecified) | -5.4 | i | 70.0* | 4.6 | -18.4 | -2.3
O=C1C=CC(=Nc2ccc(F)cc2)O1 | . | . | . | 40.4* | . | .
Cc1ccc(NC(=O)COC(=O)c2ccccc2F)cc1S(=O)(=O)N1CCCCC1 | -1.8 | . | . | -1.6 | . | -7.1
CCc1ccccc1NC(=O)CN1CCN(CC(=O)Nc2ccc3c(c2)OC2(CCCCC2)O3)CC1 | . | . | . | -1.9 | . | .
O=C(CN1CCOCC1)Nc1cc([N+](=O)[O-])ccc1Cl | 3.6 | i | 13.3 | 9.9 | + | -2.0
Cc1cc(C(=O)CSc2nncs2)c(C)n1-c1c(C)n(C)n(-c2ccccc2)c1=O | -3.9 | i | 50.4 | 17.2 | -4.0 | -8.0
O=[N+]([O-])c1cc2c(cc1Br)-c1ccccc1C2 | . | . | . | -11.1 | . | .
COc1ccc(CN2CCC2(C)C(=O)NCCc2c[nH]c3ccccc23)c2ccccc12 (stereo unspecified) | . | . | . | -18.4 | . | .
COc1ccc(OC)c(N/C(C)=C/C(=O)c2ccccc2)c1 | 0.4 | i | 1.5 | 10.5 | 1.2 | -2.4
CC1(C(=O)OCC(=O)Nc2nnc(-c3ccccc3)o2)CC1(Cl)Cl (stereo unspecified) | -1.6 | . | . | -2.2 | . | -7.6
O=C1NC(=O)C(CC(=O)N(Cc2cccs2)C2(C(=O)NC3CCCCC3)CCCCC2)N1 (stereo unspecified) | 0.0 | + | -5.2 | 7.1 | + | -1.9
O=C(O)c1ccc(-c2ccc(/C=c3/sc4nc5ccccc5n4c3=O)o2)cc1Cl | 97.0 | + | 30.8 | -70.0 | 78.3 | 82.2
Cc1cccc(C(=O)NCC(=O)Nc2ccncc2)c1 | 3.8 | . | . | -4.8 | . | -2.5
CC1=Nc2ccc(C)cc2/C1=C/c1c(N)n2oc(C)cc2nc1=O | -4.5 | +! | 27.4 | -44.0 | ? | 1.1
Cc1cc(/C=c2/sc3nc4ccccc4n3c2=O)c(C)n1-c1ccccn1 | 0.5 | i | 75.2* | -39.1 | 21.7 | -4.2
Cc1nccc2oc(=O)c(NC(=O)c3ccc(Cl)cc3)cc12 | 0.3 | i | 32.6 | 0.0 | -10.3 | -5.1
CCOc1ccc(N=C(/C(C(=O)C(=O)N2CCOCC2)=C(\O)c2ccccc2)c2ccccc2)cc1 | -1.8 | i | -17.8 | 14.0 | 3.7 | -1.5
O=C(c1ccc(NC(=O)C(c2ccccc2)c2ccccc2)cc1)c1ccc(C(=O)O)c(C(=O)O)c1 | -5.2 | + | 18.7 | 12.8 | 78.3* | -1.0
COC(=O)CC(NC(=S)NC(=O)c1ccccc1)c1ccc(Br)cc1 (stereo unspecified) | -2.9 | i | . | 45.7* | 15.9 | -3.0
Cc1cc(NC(=O)Cn2nc(-c3ccccc3F)ccc2=O)ccc1-n1cnnn1 | 2.2 | i | 1.1 | 8.2 | -0.8 | -0.9
Cc1cc(C)n2nc(-c3sccc3-n3cccc3)cc2n1 | -2.7 | i | 62.0* | -1.0 | 5.3 | -6.3
Cc1cc(C)n2nc(-c3sccc3-n3c(C)ccc3C)cc2n1 | -7.2 | i | 37.0 | -33.6 | -7.2 | -2.4
Cc1ccc(C(=O)CSc2n[nH]c(C)n2)cc1 | -2.4 | i | 92.3* | 23.0 | -2.9 | -7.6
Cc1cc2cc(C(c3nnnn3C3CCCC3)N(Cc3cccnc3)Cc3ccco3)c(=O)[nH]c2cc1C (stereo unspecified) | 0.4 | i | 82.6* | 7.0 | 19.8 | -7.2
Cc1ccc(/C=N/n2c(C3CCCCC3)n[nH]c2=S)cc1 | 1.6 | i | -28.0 | -71.5 | 9.6 | 7.0
C=CCNc1sc(C(=O)c2ccccc2)c(N)c1-c1nc2ccccc2s1 | -1.3 | i | 97.5* | 22.8 | 26.5 | 0.2
Cc1ccc(S(=O)(=O)N2C[C@H]3C(=O)C[C@@H](c4ccccc4)N(S(=O)(=O)c4ccccc4[N+](=O)[O-])[C@H]3C[C@H]2c2ccccc2)cc1 | . | . | . | 8.7 | . | .
